Results: PubChem BioAssay AID1159580 (chemical genetic matrix, 2015)
Among all 5,500 compounds or so, about 2,000 (36%) were called active. Inconclusive results (about 18%) are left out. No stated cut-off is given here; in the data, active means normalized growth mostly below about 0.91 (no sharp cut-off); inconclusive means no clear call, values can overlap the other calls; inactive means mostly above about 0.92. The list shows a part of the results.

Test: chemical genetic growth profiling, strain panel (AID 1159580);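 further: tested at 20 µM; growth read once vehicle control cultures reached saturation at 30 °C; 1 = growth at the plate median or of vehicle wells; lower values mean less growth of the strain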
Conditions: growth OD

Measured: normalized growth

O=C(O)c1ccccc1C(=O)Nc1ccc(S(=O)(=O)Nc2nccs2)cc1
inactive: S. cerevisiae deletion strains, locus YJR066W, strain TOR1, hits give low values 0.983 | S. cerevisiae deletion strains, locus YJR075W, strain HOC1, hits give low values 1.02 | S. cerevisiae deletion strains, locus YKL009W, strain mrt4, hits give low values 1.03 | S. cerevisiae deletion strains, locus YKL068W, hits give low values 0.987 | S. cerevisiae deletion strains, locus YKL085W, strain MDH1 (second series), hits give low values 0.984 | S. cerevisiae deletion strains, locus YKL085W, strain MDH1, hits give low values 0.984 | S. cerevisiae deletion strains, locus YKL160W, strain elf1, hits give low values 0.972 | S. cerevisiae deletion strains, locus YKL190W, strain CNB1, hits give low values 1 | S. cerevisiae deletion strains, locus YKR001C, strain vps1, hits give low values 1 | S. cerevisiae deletion strains, locus YKR026C, strain gcn3, hits give low values 0.981 | S. cerevisiae deletion strains, locus YKR091W, strain srl3, hits give low values 0.984 | S. cerevisiae deletion strains, locus YLL001W, strain dnm1, hits give low values 0.966 | S. cerevisiae deletion strains, locus YLL026W, hits give low values 0.988 | S. cerevisiae deletion strains, locus YLL041C, strain sdh2, hits give low values 0.969 | S. cerevisiae deletion strains, locus YLR027C, strain aat2, hits give low values 0.982 | S. cerevisiae deletion strains, locus YLR039C, strain RIC1, hits give low values 1 | S. cerevisiae deletion strains, locus YLR058C, strain SHM2, hits give low values 1.01 | S. cerevisiae deletion strains, locus YLR102C, strain apc9, hits give low values 0.99 | S. cerevisiae deletion strains, locus YLR113W, strain HOG1, hits give low values 1 | S. cerevisiae deletion strains, locus YLR221C, strain rsa3, hits give low values 0.95 | S. cerevisiae deletion strains, locus YLR258W, strain gsy2, hits give low values 0.986 | S. cerevisiae deletion strains, locus YLR262C, strain YPT6 (second series), hits give low values 1 | S. cerevisiae deletion strains, locus YLR262C, strain YPT6, hits give low values 1.03 | S. cerevisiae deletion strains, locus YLR268W, strain sec22, hits give low values 0.998 | S. cerevisiae deletion strains, locus YLR320W, strain mms22, hits give low values 0.976 | S. cerevisiae deletion strains, locus YLR330W, strain CHS5, hits give low values 1 | S. cerevisiae deletion strains, locus YLR342W, strain FKS1 (second series), hits give low values 0.994 | S. cerevisiae deletion strains, locus YLR342W, strain FKS1, hits give low values 0.99 | S. cerevisiae deletion strains, locus YLR357W, strain rsc2, hits give low values 0.975 | S. cerevisiae deletion strains, locus YLR370C, strain arc18, hits give low values 0.959 | S. cerevisiae deletion strains, locus YLR371W, strain rom2, hits give low values 0.998 | S. cerevisiae deletion strains, locus YLR384C, strain iki3, hits give low values 0.976 | S. cerevisiae deletion strains, locus YLR418C, strain cdc73, hits give low values 0.992 | S. cerevisiae deletion strains, locus YML016C, strain PPZ1, hits give low values 0.995 | S. cerevisiae deletion strains, locus YML032C, strain rad52, hits give low values 0.994 | S. cerevisiae deletion strains, locus YML120C, strain ndi1, hits give low values 0.969 | S. cerevisiae deletion strains, locus YML124C, strain tub3, hits give low values 0.992 | S. cerevisiae deletion strains, locus YMR058W, strain fet3, hits give low values 0.98 | S. cerevisiae deletion strains, locus YMR078C, strain ctf18, hits give low values 0.99 | S. cerevisiae deletion strains, locus YMR125W, strain sto1, hits give low values 0.96 | S. cerevisiae deletion strains, locus YMR129W, hits give low values 0.989 | S. cerevisiae deletion strains, locus YMR205C, strain PFK2, hits give low values 0.965 | S. cerevisiae deletion strains, locus YMR223W, strain ubp8, hits give low values 0.998 | S. cerevisiae deletion strains, locus YMR231W, strain pep5, hits give low values 0.974 | S. cerevisiae deletion strains, locus YMR307W, strain GAS1, hits give low values 0.973 | S. cerevisiae deletion strains, locus YNL067W, strain RPL9B, hits give low values 1.01 | S. cerevisiae deletion strains, locus YNL071W, strain lat1, hits give low values 0.987 | S. cerevisiae deletion strains, locus YNL128W, strain TEP1, hits give low values 1.02 | S. cerevisiae deletion strains, locus YNL183C, strain NPR1, hits give low values 0.975 | S. cerevisiae deletion strains, locus YNL209W, strain ssb2, hits give low values 0.989 | S. cerevisiae deletion strains, locus YNL233W, strain BNI4, hits give low values 1.01 | S. cerevisiae deletion strains, locus YNL248C, strain rpa49, hits give low values 0.97 | S. cerevisiae deletion strains, locus YNL250W, strain rad50, hits give low values 1 | S. cerevisiae deletion strains, locus YNL271C, strain bni1, hits give low values 0.982 | S. cerevisiae deletion strains, locus YNL298W, strain CLA4, hits give low values 0.995 | S. cerevisiae deletion strains, locus YNL307C, strain MCK1, hits give low values 1 | S. cerevisiae deletion strains, locus YNL322C, strain KRE1 (second series), hits give low values 0.945 | S. cerevisiae deletion strains, locus YNL322C, strain KRE1, hits give low values 1.01 | S. cerevisiae deletion strains, locus YNR049C, strain mso1, hits give low values 0.976 | S. cerevisiae deletion strains, locus YNR052C, strain pop2, hits give low values 0.994 | S. cerevisiae deletion strains, locus YOL006C, strain TOP1, hits give low values 1.02 | S. cerevisiae deletion strains, locus YOL012C, strain htz1 0.647 | S. cerevisiae deletion strains, locus YOL147C, strain pex11, hits give low values 0.987 | S. cerevisiae deletion strains, locus YOR001W, strain rrp6, hits give low values 0.999 | S. cerevisiae deletion strains, locus YOR061W, strain CKA2, hits give low values 1 | S. cerevisiae deletion strains, locus YOR069W, strain VPS5, hits give low values 1 | S. cerevisiae deletion strains, locus YOR070C, strain gyp1, hits give low values 0.976 | S. cerevisiae deletion strains, locus YOR080W, strain dia2, hits give low values 0.973 | S. cerevisiae deletion strains, locus YOR083W, strain WHI5, hits give low values 0.983 | S. cerevisiae deletion strains, locus YOR106W, strain vam3, hits give low values 0.972 | S. cerevisiae deletion strains, locus YOR136W, strain idh2, hits give low values 1 | S. cerevisiae deletion strains, locus YOR144C, strain elg1, hits give low values 0.993 | S. cerevisiae deletion strains, locus YOR184W, strain ser1, hits give low values 1 | S. cerevisiae deletion strains, locus YOR231W, strain MKK1, hits give low values 1.04 | S. cerevisiae deletion strains, locus YOR265W, strain rbl2, hits give low values 0.99 | S. cerevisiae deletion strains, locus YOR270C, strain vph1, hits give low values 0.983 | S. cerevisiae deletion strains, locus YOR290C, strain snf2, hits give low values 0.959 | S. cerevisiae deletion strains, locus YOR316C, strain cot1, hits give low values 1.01 | S. cerevisiae deletion strains, locus YPL051W, strain arl3, hits give low values 1 | S. cerevisiae deletion strains, locus YPL078C, strain atp4, hits give low values 0.983 | S. cerevisiae deletion strains, locus YPL106C, strain sse1, hits give low values 0.936 | S. cerevisiae deletion strains, locus YPL240C, strain hsp82, hits give low values 0.979 | S. cerevisiae deletion strains, locus YPL241C, strain CIN2, hits give low values 0.999 | S. cerevisiae deletion strains, locus YPL256C, strain CLN2, hits give low values 1.02 | S. cerevisiae deletion strains, locus YPR119W, strain clb2, hits give low values 0.99 | S. cerevisiae deletion strains, locus YPR141C, strain kar3, hits give low values 0.984 | S. cerevisiae deletion strains, locus YPR163C, strain tif3, hits give low values 0.993 | S. cerevisiae deletion strains, locus YPR167C, strain met16, hits give low values 0.997 | S. cerevisiae deletion strains, strain wtn01, hits give low values 0.995 | S. cerevisiae strains, strain wild type, hits give low values 1
